Structures are written as SMILES. The panel holds about 79,000 compounds, 15% with a hit somewhere; the sample as a whole holds those more often. Unmarked numbers belong to inactive results. No stated cut-off is given here; in the data, active means growth inhibition above about 70%; inactive means the rest.

This experiment can be described thus: NCI Yeast Anticancer Drug Screen. Data for the rad50 strain (AID 155).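 Further: 0% = growth of vehicle-only cultures of the same strain.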 The following applies: S. cerevisiae rad50 strain growth inhibition; at 50.0 µM; active compounds read high. The gist of the method: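 Compounds were tested on a yeast strain with an engineered DNA damage repair alteration; the reported value is growth inhibition normalised to vehicle treatment.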
As to `COC1OC(=O)c2ccccc21` (stereo not drawn), the growth inhibition is 12.2%. As for `CC(C)c1ccc(CN)cc1`, the figure is -23.4%; as for `Cc1cnc2cccc(C)c2c1Cl`, -29.5%; as for `COC(=O)C1=C(C(=O)OC)P2(C)(C)OC(c3ccccc3)CN2C1(c1ccccc1)c1ccccc1` (stereo not drawn), 18%. Next, `COC(=O)C1C(=C(c2ccccc2)c2ccccc2)C1c1ccccc1` (stereo not drawn): -1.75%; `Nc1ccc(NC(=O)Nc2ccc(N)cc2)cc1`: 24.5%.

For the compound `CN(C)c1ccc(/C=N\NC(=S)NN2CCN(NC(=S)N/N=C\c3ccc(N(C)C)cc3)CC2)cc1`, the growth inhibition was 30.2%. On to `O=C(NNC(=S)Nc1ccccc1)c1nsc2ccccc12`, for which the growth inhibition was 43.5%.

`COC(=O)c1ccc(/C=C2\Oc3ccccc3C2=O)cc1`: the growth inhibition is -54.1%. Next, `CCOc1ccc(N=Cc2c3ccccc3nc3ccccc23)cc1`: -3.05%; `O=C(Nc1ccccc1F)c1c(O)nc2sccn2c1=O`: 50.4%; `O=C(C=c1sc(=CC(=O)c2ccccc2)s1)c1ccccc1`: -3.5%. Next, `CC(=O)NC1CC(C)(C)NC(C)(C)C1`: -18.6%. For the compound `COc1cc2c(c3c1CCC(C)(C)O3)Cc1c(cc(OC)c(OC)c1CCC(C)(C)O)O2`, the growth inhibition is 41.8%.

In the case of `CC1(C)C=C(C(=O)ON2C(=O)CCC2=O)C(C)(C)N1O`, the growth inhibition was -4.85%. As for `CC12CCC(CC1C(=O)O)C2` (stereo not drawn), the figure is 19.4%; as for `O=C(O)/C=C(\CC(=O)O)C(=O)O`, 12.8%; as for `CC(=O)Nc1ccc(S(=O)(=O)Nc2cccc3ccccc23)cc1`, 23.2%.
